Test [1] can be described thus: optical density shifts of acrAB sulA E. coli – strain DRC41, OD650, 48 h, E. coli filamentation inducer project, primary screen (AID 1152).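 Note: E. coli MC1000 strain DRC41 lacking acrAB efflux pump and sulA.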 The following applies: higher = more signal, called active from +8 up or from −8 down.
A short description of test [2]: probe aLefty1 binding on compound microarray – biochemical, small-molecule microarray, 635/667 nm fluorescence, primary screen (AID 1153).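 Note: score merges spot fluorescence with signal-to-noise ratio from the scanned slide images.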 The following applies: higher = more signal.
A short description of test [3]: plasmodial surface anion channel blockers, osmotic lysis – cell-based, P. falciparum Indochina, OD700, 1 h, primary screen (AID 1154). The following applies: P. falciparum Indochina infected RBC osmotic lysis, higher = more signal, called active from +8 up or from −8 down.
A short description of test [4]: plasmodial surface anion channel blockers, osmotic lysis – cell-based, P. falciparum Indochina, OD700, 2 h, primary screen (AID 1155).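 Note: lysis reports solute entry through the parasite surface anion channel PSAC.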 The following applies: P. falciparum Indochina infected erythrocytes, higher = more signal, called active from +8 up or from −8 down.
Test [5] is described as follows: changes in parasitized red cell lysis, either direction – P. falciparum Indochina, OD700, 3 h, PSAC antagonist project, primary screen (AID 1156). The following applies: P. falciparum-infected erythrocytes, osmotic lysis, higher = more signal, called active from +8 up or from −8 down.
Test [6] is described as follows: plasmodial surface anion channel blockers, osmotic lysis – cell-based, P. falciparum Indochina, OD700, 18 h, primary screen (AID 1157). The following applies: P. falciparum Indochina infected erythrocytes, osmotic lysis OD700, 18 h; higher = more signal, called active from +8 up or from −8 down.
Test [7] in a line: S6 kinase pathway phospho-S6 level changes – cell-based, A549, cytoblot, luminescence, serum-stimulated, primary screen (AID 1158).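 Note: serum-stimulated A549 lung adenocarcinoma cells; signal is phosphorylated S6 detected by cytoblot immunostaining with HRP secondary.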 The following applies: 5 h, higher = more signal.
In test [8] the target is NADPH oxidase 2 (Homo sapiens) (UniProt P04839). Kind of test: compounds shifting NOX2 Amplex Red fluorescence – cell-based, HEK293-NOX2, PMA-stimulated, NOX inhibitor project, primary screen (AID 1159). Note: test concentration not given here. The note with it: 45 min, higher = more signal, called active from +8 up or from −8 down.
Chain of NADPH oxidase 2 (Homo sapiens) (P04839 whole entry, looked up): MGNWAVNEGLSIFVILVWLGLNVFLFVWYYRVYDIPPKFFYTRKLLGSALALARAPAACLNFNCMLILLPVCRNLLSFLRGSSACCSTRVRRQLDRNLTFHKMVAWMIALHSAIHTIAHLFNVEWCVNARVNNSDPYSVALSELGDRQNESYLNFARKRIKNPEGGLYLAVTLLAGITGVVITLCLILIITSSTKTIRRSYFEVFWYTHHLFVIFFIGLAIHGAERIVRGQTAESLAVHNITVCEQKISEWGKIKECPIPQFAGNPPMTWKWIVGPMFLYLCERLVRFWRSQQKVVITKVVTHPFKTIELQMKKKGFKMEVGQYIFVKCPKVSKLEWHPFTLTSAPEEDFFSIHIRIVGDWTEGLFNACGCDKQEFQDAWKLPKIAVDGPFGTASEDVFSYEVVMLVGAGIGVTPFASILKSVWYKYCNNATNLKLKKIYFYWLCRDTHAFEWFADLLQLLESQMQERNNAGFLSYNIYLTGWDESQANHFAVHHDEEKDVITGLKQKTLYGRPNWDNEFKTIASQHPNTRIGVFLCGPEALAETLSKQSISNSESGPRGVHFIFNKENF
In test [9] the target is NADPH oxidase 4 (Homo sapiens) (UniProt Q9NPH5). Kind of test: compounds shifting NOX4 Amplex Red fluorescence – cell-based, HEK293-NOX4, tetracycline-induced, NOX inhibitor project, primary screen (AID 1160). The note with it: HEK293-NOX4, Amplex Red H2O2 fluorescence, 45 min; higher = more signal, called active from +8 up or from −8 down.
Chain of NADPH oxidase 4 (Homo sapiens) (Q9NPH5 whole entry, looked up): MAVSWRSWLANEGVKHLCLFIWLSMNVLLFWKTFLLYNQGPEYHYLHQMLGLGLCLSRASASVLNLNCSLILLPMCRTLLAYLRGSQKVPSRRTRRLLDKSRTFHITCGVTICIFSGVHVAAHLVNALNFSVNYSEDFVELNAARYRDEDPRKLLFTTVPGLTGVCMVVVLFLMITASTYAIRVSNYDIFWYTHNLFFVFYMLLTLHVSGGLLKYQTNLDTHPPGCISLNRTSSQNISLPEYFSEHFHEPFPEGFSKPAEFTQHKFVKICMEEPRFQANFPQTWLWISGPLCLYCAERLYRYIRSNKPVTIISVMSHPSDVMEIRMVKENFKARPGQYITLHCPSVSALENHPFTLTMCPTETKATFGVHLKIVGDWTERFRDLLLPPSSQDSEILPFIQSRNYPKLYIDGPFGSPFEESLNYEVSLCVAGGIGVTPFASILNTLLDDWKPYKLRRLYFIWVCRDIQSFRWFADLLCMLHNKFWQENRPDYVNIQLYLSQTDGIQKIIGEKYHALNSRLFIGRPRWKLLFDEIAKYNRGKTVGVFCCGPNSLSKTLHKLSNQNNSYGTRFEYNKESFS
Test [10] deals with NADPH oxidase 5 (Homo sapiens) (UniProt Q96PH1). In words: compounds shifting NOX5 Amplex Red fluorescence – cell-based, HEK293-NOX5, NOX inhibitor project, primary screen (AID 1161). The note with it: HEK293-NOX5, ionomycin, 45 min, higher = more signal.
Chain of NADPH oxidase 5 (Homo sapiens) (Q96PH1 whole entry, looked up): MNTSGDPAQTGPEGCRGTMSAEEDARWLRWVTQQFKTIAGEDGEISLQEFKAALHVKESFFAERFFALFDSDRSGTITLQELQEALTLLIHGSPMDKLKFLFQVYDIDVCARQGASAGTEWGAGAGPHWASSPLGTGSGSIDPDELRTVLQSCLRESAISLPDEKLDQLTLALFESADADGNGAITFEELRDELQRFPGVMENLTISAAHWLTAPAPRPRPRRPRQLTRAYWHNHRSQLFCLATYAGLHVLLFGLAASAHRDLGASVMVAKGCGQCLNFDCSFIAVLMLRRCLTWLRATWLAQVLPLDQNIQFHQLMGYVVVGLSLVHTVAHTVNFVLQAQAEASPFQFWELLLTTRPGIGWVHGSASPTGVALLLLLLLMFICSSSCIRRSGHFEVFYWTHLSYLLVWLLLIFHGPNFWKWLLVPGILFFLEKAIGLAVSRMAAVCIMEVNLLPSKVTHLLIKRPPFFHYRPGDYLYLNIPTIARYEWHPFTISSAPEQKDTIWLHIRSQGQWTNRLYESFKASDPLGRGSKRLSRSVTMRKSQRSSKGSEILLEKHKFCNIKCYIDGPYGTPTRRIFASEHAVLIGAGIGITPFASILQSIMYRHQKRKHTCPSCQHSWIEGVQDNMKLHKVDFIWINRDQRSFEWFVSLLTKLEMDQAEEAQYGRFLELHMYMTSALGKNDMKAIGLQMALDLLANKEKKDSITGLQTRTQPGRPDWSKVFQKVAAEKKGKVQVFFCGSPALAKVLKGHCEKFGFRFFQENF
Test [11] in a line: compound effects on lung adenocarcinoma cell viability – A549, calcein-AM fluorescence, 48 h, basal, profiling panel (AID 1162). Note: test concentration not given here. The following applies: higher = more signal.
The nature of test [12]: compound effects on differentiated 3T3-L1 adipocyte viability – cell-based, 3T3-L1 adipocytes, calcein-AM fluorescence, 48 h, basal, profiling panel (AID 1163). Note: test concentration not given here. The following applies: 3T3-L1 adipocytes viability, higher = more signal.
The nature of test [13]: compound effects on hepatocellular carcinoma cell viability – HepG2, calcein-AM fluorescence, 48 h, basal, profiling panel (AID 1164). Note: test concentration not given here. The following applies: higher = more signal.
Test [14] in a line: compound effects on multiple myeloma cell viability – MM1S, calcein-AM fluorescence, 48 h, basal, profiling panel (AID 1165).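 Note: viability of MM1S multiple myeloma cells under basal unstimulated conditions; test concentration not given here.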 The following applies: higher = more signal.
Test [15] can be described thus: calcein-AM signal in unstimulated myeloma cells – cell-based, calcein-AM fluorescence, 48 h, PK04 Diversity Set, profiling panel (AID 1166).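 Note: cells grown under basal conditions without added stimulus; test concentration not given here.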 The note with it: RPMI8226 myeloma viability, higher = more signal.
A short description of test [16]: JC-1 mitochondrial signal, unstimulated HepG2 cells – cell-based, JC-1 fluorescence, 24 h, 100 nL compound, profiling panel (AID 1167). Note: test concentration not given here. The note with it: HepG2 mitochondrial potential, higher = more signal.
The nature of test [17]: JC-1 mitochondrial signal, unstimulated adipocytes – cell-based, JC-1 fluorescence, 3T3-L1 adipocytes, 24 h, 100 nL compound, profiling panel (AID 1168). Note: test concentration not given here. The note with it: JC-1 mitochondrial fluorescence, higher = more signal, called active from +8 up or from −8 down.
Test [18] can be described thus: JC-1 mitochondrial signal, unstimulated myeloma cells – cell-based, JC-1 fluorescence, RPMI8226, 24 h, 100 nL compound, profiling panel (AID 1169). Note: test concentration not given here. The following applies: JC-1 mitochondrial potential fluorescence, higher = more signal.
Test [19] is described as follows: JC-1 mitochondrial signal, unstimulated MM1S myeloma – cell-based, JC-1 fluorescence, 24 h, 100 nL compound, profiling panel (AID 1170). Note: test concentration not given here. The following applies: MM1S mitochondrial potential, higher = more signal.
Test [20] is described as follows: resazurin metabolic signal in A549 cells – cell-based, resazurin fluorescence, 24 h, PK04 Diversity Set, profiling panel (AID 1171). Note: test concentration not given here. The note with it: A549 viability, higher = more signal, called active from +8 up or from −8 down. A general note: Alamar Blue is a resazurin reagent that responds to reducing activity.

SMILES strings stand for the structures. Active and inactive are the calls of the source.

Regarding `CC(=O)NCCCC[C@@H]1NC(=O)[C@@H]2C[C@H](C(=O)NCc3ccc(F)cc3)[C@H](c3cccc(OCCO)c3)N2C1=O`, the z-score in [1] is 0.197 (inactive); in test [3], 5.48 (inactive); in [4], 0.503 (inactive); in test [5], -4.35 (inactive); in test [6], 0.374 (inactive); in test [7], -0.206. Moreover, the z-score in test [8] is 1.87 (inactive); in test [9], 1.42 (inactive); in test [10] it was 1.1; in test [11] it was 0.53; in test [12] it was 0.0222; in test [13] it was 0.64. Also, the z-score was -0.0893 in [14]; -0.12 in [15]; -0.0575 in [16]; -0.568 (inactive) in test [17]; -0.3 in test [18]; -0.513 in test [19]. Besides, the z-score in [20] is -0.12 (inactive). Further, the composite z-score in [2] was determined as 0.0259.
With `O=C(NCc1ccccc1)c1ccc(Br)cc1[N+](=O)[O-]`, the z-score in test [1] was -1.03 (inactive); in [3] it was -0.403 (inactive); in [4] it was -0.0642 (inactive); in [5] it was -1.3 (inactive); in test [6], 0.0836 (inactive); in test [7], -0.597. The z-score in test [8] is -0.564 (inactive); in [9], -0.281 (inactive); in test [10] it was -0.032; in [11], -0.787; in test [12], 0.0153; in test [13] it was 0.0565. The z-score is -0.0086 in test [14]; 0.287 in [15]; -0.0457 in [16]; 0.346 (inactive) in test [17]; -0.745 in [18]; 0.189 in test [19]. In addition, in test [20], the z-score is 0.0828 (inactive). This molecule came in with a composite z-score in test [2] of -0.17.
For the molecule `COCCOC(=O)N1C(=O)[C@@]2(c3cc(C#CCCO)ccc31)[C@H](c1ccc(OCCO)cc1)N1[C@H](c3ccccc3)[C@H](c3ccccc3)OC(=O)[C@H]1[C@@H]2C(=O)NC[C@H](O)c1ccccc1`, the z-score in test [1] was 1.04 (inactive); in test [3] it was 2.48 (inactive); in test [4] it was 1.1 (inactive); in [5] it was 0.68 (inactive); in test [6], 0.678 (inactive); in [7], 0.75. In addition, the z-score was 2.04 (inactive) in [8]; 0.385 (inactive) in test [9]; 0.419 in test [10]; 0.0831 in [11]; 1.33 in test [12]; -0.796 in test [13]. For the same molecule, the z-score in [14] was 0.0067; in test [15] it was -1.06; in test [16] it was -0.0377; in [17] it was 0.357 (inactive); in [18], 0.0686; in [19] it was -0.709. In test [20], the z-score is 0.703 (inactive). In test [2], this molecule gave a composite z-score of -0.0054.
As to `C=CCC(OC(C)=O)[C@@H]1[C@@H](N(Cc2cccc3ccccc23)C(=O)Cc2ccc(F)cc2)c2cc(OCCCO)ccc2N1C(=O)Cc1ccc2ccccc2c1` (stereo not given in full), the z-score in [1] was 0.576 (inactive); in test [3], 1.71 (inactive); in [4], 0.605 (inactive); in [5], -0.0952 (inactive); in test [6], 0.434 (inactive); in test [7] it was 0.163. In addition, the z-score is -0.606 (inactive) in test [8]; 0.626 (inactive) in test [9]; 0.765 in test [10]; 0.677 in [11]; -0.399 in [12]; 0.607 in test [13]. Besides, the z-score in [14] was 0.853; in [15], -0.538; in test [16], 1.72; in [17], 0.38 (inactive); in [18], -0.0877; in test [19], -0.24. The z-score in test [20] was 0.775 (inactive). In addition, the composite z-score in test [2] was -0.0162.
`COCCOC(=O)N1C(=O)[C@@]2(c3cc(C#CC4(O)CCCCCC4)ccc31)[C@H](C(=O)N1CCCCCCC1)[C@H]1C(=O)O[C@H](c3ccccc3)[C@H](c3ccccc3)N1[C@@H]2c1ccc(O)cc1`: the z-score in test [1] was 1.13 (inactive); in test [3], 0.908 (inactive); in test [4], 0.128 (inactive); in test [5], -0.373 (inactive); in [6], -0.763 (inactive); in test [7] it was 1.49. Moreover, the z-score in test [8] is 1.5 (inactive); in [9], 0.372 (inactive); in [10] it was 2.35; in test [11], -0.475; in test [12], 2.45; in [13] it was -0.0416. Also, the z-score in test [14] was -0.747; in test [15] it was -0.733; in [16], -0.355; in test [17], 1.16 (inactive); in [18], -0.861; in test [19], -0.219. In addition, in test [20], the z-score is 0.627 (inactive). This molecule registered a composite z-score in test [2] of 2.25.
As to `O=C(CS)NCCCCCCNC(=O)[C@@H]1C[C@@H]2C(=O)N[C@@H](Cc3ccccc3)C(=O)N2[C@@H]1c1ccc(O)cc1`, the z-score was 0.706 (inactive) in test [1]; 6.26 (inactive) in test [3]; 1.52 (inactive) in test [4]; 4.5 (inactive) in test [5]; 0.595 (inactive) in [6]; -0.113 in test [7]. In addition, the z-score was 1.48 (inactive) in test [8]; 0.457 (inactive) in test [9]; 0.729 in [10]; -0.401 in [11]; 0.861 in test [12]; -0.963 in test [13]. Also, the z-score in [14] is -0.0227; in test [15], 0.612; in test [16], -1.67; in [17], -0.654 (inactive); in [18] it was -0.208; in [19], -0.716. The z-score in [20] was -0.226 (inactive). In [2], this molecule had a composite z-score of 0.0273.
For the molecule `C=C(COC)/C(=C/C[C@@H](OC(=O)c1ccncc1)c1ccc(OCCO)cc1)c1cc(C(=O)OC)ccc1OC`, the z-score was 2.31 (inactive) in [1]; 14.6 (active) in [3]; 0.629 (inactive) in [4]; 1.35 (inactive) in test [5]; -1.53 (inactive) in test [6]; 0.866 in [7]. The z-score in test [8] was 1.98 (inactive); in test [9], 2.24 (inactive); in test [10], -0.63; in test [11] it was 1.13; in [12], 1.51; in test [13], 0.183. The z-score in [14] was -0.312; in [15], 0.93; in test [16], 2.48; in [17], 1.79 (inactive); in [18], 0.116; in test [19] it was 0.487. In addition, the z-score in [20] is 1.6 (inactive). The molecule also came in with a composite z-score in test [2] of 0.0686.
Take `O=C/C=C/c1ccccc1Cl`: the z-score in [1] is 2.11 (inactive); in test [3], 0.159 (inactive); in test [4], 0.282 (inactive); in [5], -2.03 (inactive); in [6], 0.206 (inactive); in test [7], 1.11. Further, the z-score in test [8] is -0.129 (inactive); in test [9] it was -0.729 (inactive); in test [10], 1.38; in [11] it was 1.23; in test [12], 0.556; in test [13], 1.03. The z-score in test [14] is -0.882; in [15], 0.895; in test [16], 1.74; in [17] it was 0.603 (inactive); in test [18], 0.562; in test [19], 1.09. In addition, the z-score in test [20] is 0.807 (inactive). Further, in test [2], the composite z-score is -0.191.

The values are drawn from PubChem BioAssay.
